# Source: PubChem BioAssay
# HPGD inh = inhibitors of human 15-hydroxyprostaglandin dehydrogenase (HPGD); Potency, µM, for the others: at the top dose activity change, negative = inhibition, actives largely listed as inhibitors; AID 894; actives 4.3% (n = 150,000); purified HPGD, NADH fluorescence kinetic, PGE2 substrate; P15428; active = well fitted inhibition curve with a large enough effect, not every such curve was filed as active; inconclusive = small, poorly fitted or top-dose-only effect, or another doubt; inactive = no such curve, though single readings can be large or run the other way; also: % is scaled to controls: 0 for no effect and ±100 for the full control effect
#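 20 nM HPGD preincubated 15 min at room temperature with compound in 50 mM Tris-HCl pH 8, 0.01% Tween 20. Started with 1 mM NAD+ and 30 uM prostaglandin E2; NADH fluorescence (360/450 nm) read 5 times over 30-s intervals, last minus first.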
# Lamin A splicing = modulators of lamin A splicing; HeLa LMNA splicing GFP/RFP minigene ratio, 48 h; Potency, µM (series often up to 46.1 µM), inactives show at the highest dose ratio change, negative = inhibition, actives largely listed as inhibitors; actives 0.01% (n = 200,000); active = well fitted inhibition curve with a large enough effect in the signal ratio, with a control signal flat, not every such curve was filed as active; inconclusive = small, poorly fitted or top-dose-only effect, or effect the other way, or a change in a side signal; the % refers to the signal ratio; also: % is scaled to controls: 0 for no effect and ±100 for the full control effect
#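 Read-out is the ratio of GFP to DsRed2 object intensity, acquired by 488 nm laser-scanning cytometry on HeLa lamin A-EGFP minigene reporter cells. Compound incubation 48 hrs at 37 °C in Opti-MEM with 2% FBS; DMSO 0.5% final.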
# HTT ATP protect = protects HTT-Q103 PC12 cells, measured by ATP; PC12 HTT-Q103 induced, cytoprotection, ATP luminescence, 40 h; Potency, µM (doses to about 56.4 µM), inactives show cytoprotection (ATP increase), usual class: activators; actives 0.14% (n = 230,000); AID 1471; also: % of control where 0% means no effect; nearly all actives have a fitted effect of over 45% in size
#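 PC12 cells stably carrying ecdysone-inducible Htt exon 1 (Q103)–GFP were induced with 100 nM tebufenozide (final) alongside library compounds in a dose series. Cytoprotection was scored as retained ATP by ATPlite luminescence.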
# KinaseGlo FLuc = Kinase-Glo luciferase inhibition (counter-screen); Kinase-Glo luciferase, ATP luminescence, 8 min; Potency, µM (doses to about 38.3 µM), without a hit: at the highest dose activity change, negative = inhibition, usual class: inhibitors; actives 0.28% (n = 200,000); AID 1379; also: % is scaled to controls: 0 for no effect and ±100 for the full control effect; nearly all actives have a fitted effect of over 60% in size
#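 Inhibition of Kinase-Glo luciferase light generation was assessed at 10 uM ATP in pH 7.2 imidazole buffer, with luminescence measured after eight minutes at ambient temperature.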
# HttQ103 aggreg = inhibitors of mutant huntingtin aggregate formation in PC12 cells. actives 1.1% (n = 220,000). AID 1688. Potency, µM (highest dose often 46.1 µM), for the others: top-dose activity change, negative = inhibition, most hits filed as inhibitors. PC12 HttQ103-GFP aggregates, Acumen cytometry, 40 h; also: % is scaled to controls: 0 for no effect and ±100 for the full control effect; nearly all actives have a fitted effect of over 60% in size
#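 Steps: seed 1500 PC12 HTTQ103-GFP cells/well; add tebufenozide, 100 nM final; add compound titration; add ATPLite reagent; quantify GFP aggregates by laser scanning cytometry.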
# ALDH1A1 block = inhibitors of human aldehyde dehydrogenase 1A1; P00352; Purified ALDH1A1, NADH fluorescence, propionaldehyde substrate; Potency, µM (highest dose often 75.3 µM), without a hit: top-dose activity, negative = inhibition, most hits filed as inhibitors; actives 7.3% (n = 220,000); AID 1030; active = well fitted inhibition curve with a large enough effect, not every such curve was filed as active; inconclusive = small, poorly fitted or top-dose-only effect, or another doubt; inactive = no such curve, though single readings can be large or run the other way;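 also: plate controls were no enzyme wells and a reference inhibitor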
# Target sequence (P00352 whole entry, looked up): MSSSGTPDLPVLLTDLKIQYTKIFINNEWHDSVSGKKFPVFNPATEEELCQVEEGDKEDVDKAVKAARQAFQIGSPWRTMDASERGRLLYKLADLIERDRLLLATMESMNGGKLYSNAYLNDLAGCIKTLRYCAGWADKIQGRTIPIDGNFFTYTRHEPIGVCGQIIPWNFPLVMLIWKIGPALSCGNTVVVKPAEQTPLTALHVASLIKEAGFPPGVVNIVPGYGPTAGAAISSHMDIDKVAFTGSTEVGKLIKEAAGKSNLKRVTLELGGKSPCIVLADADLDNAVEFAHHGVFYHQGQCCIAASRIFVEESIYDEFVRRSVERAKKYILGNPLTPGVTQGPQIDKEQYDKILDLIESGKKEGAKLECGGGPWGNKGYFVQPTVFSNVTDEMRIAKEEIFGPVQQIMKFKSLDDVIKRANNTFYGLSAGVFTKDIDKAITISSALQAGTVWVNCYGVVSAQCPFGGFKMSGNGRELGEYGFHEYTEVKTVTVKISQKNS
# Numbers without * were called inactive; ? = inconclusive; . = no result given; [ ] = remark or other dose. This is a sample that favours compounds with a hit; in the whole collection about 9% have one here. Unless noted, calls follow the shape of the dose curve; as a rule, active = well fitted curve in the direction sought with a large enough effect; inconclusive = small, poorly fitted or top-dose-only effect, or another doubt; inactive = no such curve, though single readings can be large; an effect the other way counts as inactive or inconclusive. Potency is read from the fitted curve at half-maximal effect.
SMILES,HPGD inh,Lamin A splicing,HTT ATP protect,KinaseGlo FLuc,HttQ103 aggreg,ALDH1A1 block
Cc1ccc2[nH]c(C)cc(=S)c2c1,.,.,?,-3.0%,10.4%,17.8µM*
CCCc1nc2c(nnn2Cc2ccccc2F)c(=O)[nH]1,28.2µM*,-1.9%,-2.5%,0.1%,8.2%,-51.2%
O=C(Cn1nnc(-c2ccccc2F)n1)Nc1ccc2c(c1)OCO2,-12.9%,-1.6%,-2.7%,12.3%,-13.7%,11.0%
S=c1[nH]nc(-c2ccc(Br)o2)n1Cc1ccccc1,28.2µM*,?,-2.1%,0.2%,15.3%,1.41µM*
C[n+]1cc[nH]c1SCC(=O)c1ccc(Cl)cc1,.,.,-30.9%[1.9 µM],-11.7%,-2.2%[9.22 µM],18.9µM*
C=CCOC(=O)C1=C[C@H](C2CC2)[C@@H](CCCO)[C@H](OCC)O1,.,.,6.1%[10 µM],.,-21.4%[9.22 µM],28.2µM*
Cc1cccc(NC2=C(NC(=O)c3ccccc3)C(=O)c3ccccc3C2=O)c1,?,?,-9.2%[10 µM],-7.2%,-32.2%,25.1µM*
Cc1nc(-c2cccnc2)sc1C(=O)Nc1cccc(C(F)(F)F)c1,-11.2%,13.2%,-10.5%,0.4%,-30.8%,0.3%
O=C(CN1C(=O)COc2ccccc21)NCCC1=CCCCC1,0.2%,13.7%,-12.9%[1.9 µM],-2.4%,10.7%,?
CCN1/C(=C/c2ccc3cc(C)cc(C)c3[n+]2CC)Sc2cc(C)ccc21,.,?,-49.6%[10 µM],-19.7%,?,20µM*
CC1(C)CC(=O)c2cc3c(N)c(C(=O)NCc4ccccc4)sc3nc2C1,0.8%,9.5%,-8.3%,-0.8%,-12.1%,?
O=C(NCCc1ccccc1Cl)C1CCN(S(=O)(=O)c2cccs2)CC1,-10.1%,-2.4%,-23.4%,-0.4%,-24.6%,?
CCOC(=O)C1CCCN(CC(=O)Nc2cc(C)cc(C)c2)C1 (configuration not stated),.,9.1%[9.22 µM],-10.4%,-3.1%,8.8%,2.9%
Cc1[nH]n(-c2ccccc2)c(=O)c1/C=N/NC(=O)COc1ccccc1[N+](=O)[O-],-11.2%,?,-13.1%[10 µM],-1.6%,?,4.2%
Cn1nc(-c2ccc(S(N)(=O)=O)s2)cc1C(F)(F)F,.,.,-5.0%[10 µM],.,-8.8%[9.22 µM],.
COc1cc(/C=N/NC(=S)Nc2cccc(C(=O)O)c2)cc(OC)c1OC,-22.9%,?,-1.0%[10 µM],-0.1%,21.4%,14.1µM*
Cc1ccc(C(=O)NCc2ccco2)cc1Br,-29.6%,-0.5%,16.3%[10 µM],-4.5%,-22.0%,?
CCOC(=O)N1CCC(NC(=O)c2ccc(Cl)cc2)CC1,.,.,9.7%[10 µM],.,-27.6%[9.22 µM],.
O=C1c2cccnc2C(Nc2ccccc2)N1Cc1ccco1 (configuration not stated),?,10.2%,-20.3%,-0.3%,3.5%,22.4µM*
CCCCNc1oc(-c2ccc(OC)cc2)nc1S(=O)(=O)c1ccccc1,?,-6.2%,-4.7%,0.3%,-2.6%,22.4µM*
Cc1cc(NC(=O)CSc2nc3ccccc3c(=O)n2-c2ccccc2)no1,-28.3%,-3.1%,7.7%,-1.5%,9.4%,?
COc1ccc(Br)cc1CNC(=O)CN1CCSc2ccccc21,.,-5.1%[46 µM],.,.,.,.
O=c1c2c3c(sc2nc2n1CCC2)CCCCC3,.,?,.,0.7%,.,0.5%
COC(=O)C[C@@H]1O[C@H]1[C@H](C)[C@@H](OC)C(C)C,.,.,-6.0%[10 µM],.,.,-14.2%[13.5 µM]
